This passage reports growth results from PubChem BioAssay (NCI).

The panel holds about 83,000 compounds, 20% with a hit somewhere; the sample as a whole holds those more often.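 For each line, cells grew in 96-well plates with the test compound present at a single concentration for 48 hours.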 A number with no mark means an inactive call. The source made the active and inactive calls. Rule for the calls: active = growth percent below 10; inactive = the rest.

The subject of one assay is SNB-75 CNS. The assay is described as follows: NCI-60 one-dose screen, 48 h (100 = growth as untreated, 0 = no growth, -100 = all killed). The following applies: 10 µM unless noted.
With `CC1(C(=O)O)CCC(N)(C(=O)O)C1(C)C` (centres undefined), the growth is 90%.
Same read-out and setting: to `O=C(Nc1cccc(F)c1)c1cc(=O)[nH]c2cc(Br)ccc12` belongs 43.7%.
Take `N#Cc1c(Cl)nc(SCC2CO2)nc1-c1ccccc1` (centres undefined): the growth is 95.6%.
The same measure, in the same setting: with `CC1Cc2c(Cl)ncnc2N(C)c2ccc(Cl)cc21` (centres undefined) the figure was 50.1%; with `CCCc1cc2cc(-n3nc(C)c4c3CC(C)(C)CC4=O)cc(NC3CCSCC3)c2c(=O)[nH]1`, 102%; with `O=C(O)c1cn(C2CC2)c2cc(N3CCN(Cc4cc(Cl)ccc4O)CC3)c(F)cc2c1=O`, 67.6%.
With `COc1ccc2nc3cc(Cl)ccc3c(Nc3ccc(O)c(CN4CCCC4)c3)c2c1`, the growth is 31.5%.
The same measure, in the same setting: with `COc1ccc(C(=O)c2nccc3cc(OC)c(OC)cc23)cc1OC` the figure was 89.5%; with `CC1Cc2c(Cl)ncnc2N(C)c2ccc(O)cc21` (centres undefined), 85%; with `COc1ccc(-c2cc(-c3ccccc3)nc(NCCNc3ccnc4cc(Cl)ccc34)n2)cc1`, -68.3% (active).
On the same count and under the same terms, with `Cn1cc(-c2noc(C(=O)c3cn(C)c4ncc(Br)cc34)n2)c2ccccc21` the figure was 77.9%; with `O=C1CN(Cc2ccc(C(=O)NO)cc2)C(=O)[C@@H](Cc2ccccc2)N1`, 85.9%; with `O=C1/C(=C/c2ccc(OCc3ccccc3)cc2)Oc2cc(OCCN3CCCCC3)ccc21`, 83%.
`COC(=O)[C@@H](NC(=O)NC(=O)NC(=O)CI)C(C)C`: the growth was 102%.
The same measure, in the same setting: with `c1ccc2c(c1)CN(CCCN1CCOCC1)C2` the figure was 89.7%; with `Clc1ccccc1/C=N\Nc1ccccn1`, 74.8%.
For the molecule `CN(C)CCCNc1nc(-c2cccc(C(Cl)(Cl)Cl)c2)nc(C(Cl)(Cl)Cl)n1`, the growth is 83.1%.
On to `CC1(C)CC[C@]2(C(N)=O)CC[C@]3(C)C(=CC[C@@H]4[C@@]5(C)C/C(=C/c6ccncc6)C(=O)C(C)(C)[C@@H]5CC[C@]43C)[C@@H]2C1`, for which the growth was -86.4% [100 µM] (active).
On the same count and under the same terms, with `COc1ccc(N(c2nc(-c3ccc([N+](=O)[O-])cc3)cs2)C(C)C)cc1` the figure was 103%.
Regarding `CCOc1ccc(/C=C(\C#N)c2cc3ccccc3[nH]2)cc1`, the growth was 67.1%.
Consider `c1coc2occoc=2o1`, for which the growth was 97.4%.
Still for that read-out and setting: with `COc1cc2c(c(OC)c1)C1c3cc(OC)ccc3NC(=O)N1CC2` (centres undefined) the figure was 83.2%; with `CCC(C)[C@H](NC(=O)NC(=O)NC(=O)CI)C(=O)OC` (some centres undefined), 92.1%.

A further assay deals with SNB-19 CNS. Described as above. The following applies: 10 µM unless noted.
For the molecule `CCOC(=O)c1cnc2ccc(Br)cc2c1Nc1cccc(S(N)(=O)=O)c1`, the growth was 88%.
On the same count and under the same terms, to `CCCCC(CCCCCC(CCCC)C1NC(C)Cc2cc(OC)c(OC)cc21)C1NC(C)Cc2cc(OC)c(OC)cc21` (centres undefined) belongs -69.8% (active); to `O=C(N=c1n(-c2ccccc2)nc2n1CCN2C1=NCCN1C(=O)c1ccc(Cl)cc1)c1ccc(Cl)cc1`, 85.8%.
On the same count and under the same terms, to `O=C(OCc1ccc2c(Cl)cc(Cl)c(O)c2n1)N1CCN(C(=O)c2cc3cc(F)ccc3[nH]2)CC1` belongs 50.2%.
Turning to `CC1=C/C(=C(\c2cc(C)c(O)c(C(=O)O)c2)c2c(Cl)cccc2Cl)C=C(C(=O)O)C1=O`, the growth was 91.3%.
Regarding `COc1ccc(C(=O)CCC(=O)O)cc1`, the growth is 104%.
The same measure, in the same setting: with `CCN(CC)c1ccc(/C=C/C=C2\NC(=O)NC2=O)cc1` the figure was 34.6%; with `COc1cc(NCc2ccccc2O)c2ncccc2c1`, 92.8%; with `O=C(Oc1ccc(Cl)cc1[N+](=O)[O-])Oc1ccc(Cl)cc1[N+](=O)[O-]`, 115%.
Same read-out and setting: with `COc1ccc(-c2cc(-c3ccc(OC)c(OC)c3)nc(SCCCCCC(=O)NO)n2)cc1` the figure was 65.8%.
Same read-out and setting: to `O=C(NCCCNC(=O)OCc1ccc2cccc(O)c2n1)OCc1ccc2cccc(O)c2n1` belongs 54.6%.
As to `CCCCNC(=O)NS(=O)(=O)Cc1ccccc1`, the growth was 114%.
With `Nc1cccc2c1C(=O)c1cccc(NC(=O)c3ccccc3)c1C2=O`, the growth is 45.3%.
The same measure, in the same setting: to `Cc1cc(NN=C(c2ccc(O)cc2)c2ccc(O)cc2)c([N+](=O)[O-])cc1[N+](=O)[O-]` belongs 89.3%; to `CC1(C(=O)O)CCC(N)(C(=O)O)C1(C)C` (centres undefined), 105%.
The same measure, in the same setting: with `O=C(Nc1cccc(F)c1)c1cc(=O)[nH]c2cc(Br)ccc12` the figure was 54.7%; with `N#Cc1c(Cl)nc(SCC2CO2)nc1-c1ccccc1` (centres undefined), 106%; with `CC1Cc2c(Cl)ncnc2N(C)c2ccc(Cl)cc21` (centres undefined), 25.2%.
`CCCc1cc2cc(-n3nc(C)c4c3CC(C)(C)CC4=O)cc(NC3CCSCC3)c2c(=O)[nH]1`: the growth is 72%.
In the case of `O=C(O)c1cn(C2CC2)c2cc(N3CCN(Cc4cc(Cl)ccc4O)CC3)c(F)cc2c1=O`, the growth was 60.2%.
Still for that read-out and setting: to `COc1ccc2nc3cc(Cl)ccc3c(Nc3ccc(O)c(CN4CCCC4)c3)c2c1` belongs 62.5%; to `COc1ccc(C(=O)c2nccc3cc(OC)c(OC)cc23)cc1OC`, 94.9%.
On the same count and under the same terms, with `CC1Cc2c(Cl)ncnc2N(C)c2ccc(O)cc21` (centres undefined) the figure was 44.4%; with `COc1ccc(-c2cc(-c3ccccc3)nc(NCCNc3ccnc4cc(Cl)ccc34)n2)cc1`, -83.7% (active).
The same measure, in the same setting: with `Cn1cc(-c2noc(C(=O)c3cn(C)c4ncc(Br)cc34)n2)c2ccccc21` the figure was 96.6%; with `O=C1CN(Cc2ccc(C(=O)NO)cc2)C(=O)[C@@H](Cc2ccccc2)N1`, 98.5%; with `O=C1/C(=C/c2ccc(OCc3ccccc3)cc2)Oc2cc(OCCN3CCCCC3)ccc21`, 94.3%.
For the molecule `COC(=O)[C@@H](NC(=O)NC(=O)NC(=O)CI)C(C)C`, the growth is 94.5%.
Same read-out and setting: to `c1ccc2c(c1)CN(CCCN1CCOCC1)C2` belongs 96.1%.
On the same count and under the same terms, to `Clc1ccccc1/C=N\Nc1ccccn1` belongs 90.6%.
The same measure, in the same setting: with `CN(C)CCCNc1nc(-c2cccc(C(Cl)(Cl)Cl)c2)nc(C(Cl)(Cl)Cl)n1` the figure was 102%; with `CC1(C)CC[C@]2(C(N)=O)CC[C@]3(C)C(=CC[C@@H]4[C@@]5(C)C/C(=C/c6ccncc6)C(=O)C(C)(C)[C@@H]5CC[C@]43C)[C@@H]2C1`, -83.8% [100 µM] (active); with `COc1ccc(N(c2nc(-c3ccc([N+](=O)[O-])cc3)cs2)C(C)C)cc1`, 89.9%.
Turning to `c1coc2occoc=2o1`, the growth was 107%.
With `COc1cc2c(c(OC)c1)C1c3cc(OC)ccc3NC(=O)N1CC2` (centres undefined), the growth is 87.5%.
In the case of `CCC(C)[C@H](NC(=O)NC(=O)NC(=O)CI)C(=O)OC` (some centres undefined), the growth was 93.8%.
